Reference: PubChem BioAssay (NCI)
About 79,000 compounds went through this panel and 15% of them were active in at least one assay; those are over-represented in the sample as a whole. Activity calls are given as the source filed them. Cut-off read from the data, not from the text of the source: active = growth inhibition above about 70%; inactive = the rest.

Columns and labels:
[1] = NCI Yeast Anticancer Drug Screen. Data for the rad52 strain (AID 147);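 note: 0% = growth of vehicle-treated control cultures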; details: S. cerevisiae rad52 mutant growth inhibition, stronger effect = higher value
Method in brief: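 The repair-mutant yeast strain was incubated with compounds, then growth was read and inhibition derived relative to vehicle.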

[2] = NCI Yeast Anticancer Drug Screen. Data for the wt1 strain (AID 149);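 note: 0% = growth of vehicle-treated wt1 cultures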; details: S. cerevisiae wt1 strain (SPY 50644) growth inhibition, stronger effect = higher value
Method in brief: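 Yeast wt1 strain exposed to compounds; growth inhibition measured relative to vehicle-treated controls.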

[3] = NCI Yeast Anticancer Drug Screen. Data for the rad50EPP+ strain (AID 151);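 note: 0% = growth of vehicle-treated control cultures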; details: S. cerevisiae rad50 mutant strain, stronger effect = higher value
Method in brief: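 Vehicle-normalised growth inhibition; rad50EPP+ yeast strain, altered in DNA damage repair, compound-treated.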

[4] = NCI Yeast Anticancer Drug Screen. Data for the mgt1 strain (AID 153); details: S. cerevisiae mgt1 mutant growth inhibition, stronger effect = higher value
Method in brief: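 Vehicle-normalized growth inhibition is determined in mgt1 yeast, a strain selected for a defined alteration in DNA repair or cell cycle control.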

[5] = NCI Yeast Anticancer Drug Screen. Data for the rad50 strain (AID 155);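 note: 0% = growth of vehicle-only cultures of the same strain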; details: S. cerevisiae rad50 strain growth inhibition, stronger effect = higher value
Method in brief: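 Yeast carrying a defined DNA repair defect were exposed to test compounds, and growth was compared with vehicle-treated controls to give percent inhibition.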

[6] = NCI Yeast Anticancer Drug Screen. Data for the mec2-1 strain (AID 157); details: S. cerevisiae mec2-1 strain, stronger effect = higher value
Method in brief: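 Mutant yeast (mec2-1) grown with compound; growth inhibition relative to vehicle control reported.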

[7] = NCI Yeast Anticancer Drug Screen. Data for the rad14 strain (AID 159);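 note: 0% = growth of vehicle-treated control cultures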; details: S. cerevisiae rad14 strain growth inhibition, stronger effect = higher value
Method in brief: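 Yeast cells carrying a defined DNA-repair defect were exposed to compounds, and growth inhibition was calculated relative to vehicle-treated control cultures.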

[8] = NCI Yeast Anticancer Drug Screen. Data for the sgs1 mgt1 strain (AID 161);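 note: 0% = growth of cultures given vehicle only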; details: S. cerevisiae sgs1 mgt1 strain, stronger effect = higher value
Method in brief: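 Compounds are added to genetically altered yeast, and growth is compared with cultures given vehicle alone to give percent inhibition.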

[9] = NCI Yeast Anticancer Drug Screen. Data for the CLN2oe strain (AID 163);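 note: 0% = growth of vehicle-only control cultures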; details: S. cerevisiae CLN2oe strain, stronger effect = higher value
Method in brief: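 Compounds are applied to yeast harbouring a defined cell-cycle control change; reduced growth compared with vehicle-treated controls gives the value.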

[10] = NCI Yeast Anticancer Drug Screen. Data for the cln2 rad14 strain (AID 165);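 note: 0% = growth equal to vehicle treated cultures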; details: S. cerevisiae cln2 rad14 strain, stronger effect = higher value
Method in brief: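 Readout is yeast growth inhibition versus vehicle-treated controls, using a strain with cln2 and rad14 alterations exposed to compound.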

[11] = NCI Yeast Anticancer Drug Screen. Data for the bub3 strain (AID 167); details: S. cerevisiae bub3 mutant strain, stronger effect = higher value
Method in brief: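 Compounds were applied to a genetically altered yeast strain carrying a cell-cycle control defect. Growth inhibition was scored against vehicle-treated controls.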

[12] = NCI Yeast Anticancer Drug Screen. Data for the wt2 strain (AID 169);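 note: 0% = growth of vehicle-treated yeast cultures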; details: S. cerevisiae wt2 strain growth inhibition, stronger effect = higher value
Method in brief: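 Against vehicle-treated controls, the growth of yeast exposed to each compound was compared, and the inhibition was recorded.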

[13] = NCI Yeast Anticancer Drug Screen. Data for the mlh1 strain (AID 171);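 note: 0% = growth of vehicle-treated control cultures of the same strain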; details: S. cerevisiae mlh1 strain growth inhibition, stronger effect = higher value
Method in brief: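 Measured: yeast growth. Reference: vehicle-treated controls. Organism: strain with a defined alteration affecting DNA damage repair or cell cycle control, treated with compound.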

[14] = NCI Yeast Anticancer Drug Screen. Data for the sgs1 strain (AID 173);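 note: 0% = growth of vehicle-only control cultures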; details: S. cerevisiae sgs1 mutant, stronger effect = higher value
Method in brief: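 Each compound was added to cultures of the altered yeast strain. Growth was recorded, and inhibition was derived by comparison with vehicle controls.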

[15] = NCI Yeast Anticancer Drug Screen. Data for the mlh1 rad18 strain (AID 175); details: S. cerevisiae mlh1 rad18 strain growth inhibition, stronger effect = higher value
Method in brief: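 Genetically defined yeast (DNA repair-deficient) exposed to compounds; growth inhibition determined relative to vehicle.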

[16] = NCI Yeast Anticancer Drug Screen. Data for the rad18 strain (AID 177); details: S. cerevisiae rad18 mutant growth inhibition, stronger effect = higher value
Method in brief: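 Vehicle-treated cultures served as the baseline for scoring compound-induced growth inhibition in DNA-repair-mutant yeast.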

[17] = at 5.0 µM (retest, dose inferred, filed as 0.5)
[18] = at 50.0 µM (retest, dose inferred, filed as 5.0)

Measured: growth inhibition

CCCCc1ccc(-n2c(C)c(COC(=O)NC)c(COC(=O)NC)c2C)cc1
active: [1]; at 33.0 µM 98% | [1]; at 100.0 µM 93% | [2]; at 33.0 µM 99% | [2]; at 100.0 µM 91% | [3]; at 33.0 µM 90% | [3]; at 100.0 µM 92% | [4]; at 33.0 µM 99% | [4]; at 100.0 µM 94% | [5]; at 33.0 µM 93% | [5]; [18] 95% | [5]; at 50.0 µM 90.6% | [5]; at 100.0 µM 90% | [6]; at 33.0 µM 99% | [6]; [18] 98% | [6]; at 50.0 µM 92.6% | [6]; at 100.0 µM 93% | [7]; at 11.0 µM 89% | [7]; at 33.0 µM 97% | [7]; at 100.0 µM 89% | [8]; at 50.0 µM 88.5% | [9]; at 33.0 µM 97% | [9]; at 100.0 µM 94% | [10]; at 50.0 µM 81.5% | [11]; at 33.0 µM 99% | [11]; at 50.0 µM 85.5% | [11]; at 100.0 µM 88% | [12]; at 33.0 µM 98% | [12]; at 100.0 µM 94% | [13]; at 11.0 µM 83% | [13]; at 33.0 µM 97% | [13]; at 100.0 µM 87% | [14]; at 33.0 µM 98% | [14]; at 100.0 µM 91% | [15]; [18] 98% | [15]; at 50.0 µM 91.2% | [16]; at 33.0 µM 95% | [16]; at 100.0 µM 77%
inactive: [1]; at 1.2 µM -40% | [1]; at 3.7 µM -10% | [1]; at 11.0 µM 5% | [2]; at 1.2 µM -48% | [2]; at 3.7 µM -44% | [2]; at 11.0 µM -13% | [3]; at 1.2 µM -18% | [3]; at 3.7 µM -13% | [3]; at 11.0 µM -6% | [4]; at 1.2 µM -43% | [4]; at 3.7 µM -41% | [4]; at 11.0 µM 19% | [5]; at 1.2 µM -36% | [5]; at 3.7 µM -30% | [5]; [17] 19% | [5]; at 11.0 µM 31% | [6]; at 1.2 µM -28% | [6]; at 3.7 µM -21% | [6]; [17] 14% | [6]; at 11.0 µM 24% | [7]; at 1.2 µM -29% | [7]; at 3.7 µM -11% | [8]; [17] 26% | [8]; [18] 57% | [9]; at 1.2 µM -23% | [9]; at 3.7 µM -1% | [9]; at 11.0 µM 5% | [10]; [17] 21% | [10]; [18] -28% | [11]; at 1.2 µM -36% | [11]; at 3.7 µM -39% | [11]; [17] 11% | [11]; at 11.0 µM 56% | [11]; [18] 4% | [12]; at 1.2 µM -24% | [12]; at 3.7 µM -10% | [12]; at 11.0 µM 5% | [13]; at 1.2 µM -39% | [13]; at 3.7 µM -18% | [14]; at 1.2 µM -3% | [14]; at 3.7 µM -2% | [14]; at 11.0 µM 47% | [15]; [17] 18% | [16]; at 1.2 µM -27% | [16]; at 3.7 µM -1% | [16]; at 11.0 µM 59%

CC(C)(C)CC(C)(C)c1cc(O)c(O)c(CN2CCCCC2)c1
inactive: [1]; at 1.2 µM -2% | [1]; at 3.7 µM -3% | [1]; at 11.0 µM 1% | [1]; at 33.0 µM 12% | [1]; at 100.0 µM 32% | [2]; at 1.2 µM 0% | [2]; at 3.7 µM 1% | [2]; at 11.0 µM 4% | [2]; at 33.0 µM 10% | [2]; at 100.0 µM 7% | [3]; at 1.2 µM -5% | [3]; at 3.7 µM -6% | [3]; at 11.0 µM -12% | [3]; at 33.0 µM -14% | [3]; at 100.0 µM -11% | [4]; at 1.2 µM -1% | [4]; at 3.7 µM -1% | [4]; at 11.0 µM 0% | [4]; at 33.0 µM 3% | [4]; at 100.0 µM 67% | [5]; at 1.2 µM -1% | [5]; at 3.7 µM 0% | [5]; [17] 5% | [5]; at 11.0 µM 9% | [5]; at 33.0 µM 9% | [5]; [18] 54% | [5]; at 100.0 µM 25% | [6]; at 1.2 µM 0% | [6]; at 3.7 µM 1% | [6]; [17] 16% | [6]; at 11.0 µM 2% | [6]; at 33.0 µM 7% | [6]; [18] 11% | [6]; at 50.0 µM 57.9% | [6]; at 100.0 µM 24% | [7]; at 1.2 µM -1% | [7]; at 3.7 µM 2% | [7]; at 11.0 µM 10% | [7]; at 33.0 µM 30% | [7]; at 100.0 µM 68% | [8]; [17] -5% | [8]; [18] 35% | [8]; at 50.0 µM 57.4% | [9]; at 1.2 µM -3% | [9]; at 3.7 µM 1% | [9]; at 11.0 µM 0% | [9]; at 33.0 µM 9% | [9]; at 100.0 µM 49% | [10]; [17] -22% | [10]; [18] 13% | [11]; at 1.2 µM -3% | [11]; at 3.7 µM 2% | [11]; [17] -13% | [11]; at 11.0 µM -30% | [11]; at 33.0 µM 17% | [11]; [18] 59% | [11]; at 100.0 µM 27% | [12]; at 1.2 µM -2% | [12]; at 3.7 µM -1% | [12]; at 11.0 µM 1% | [12]; at 33.0 µM 11% | [12]; at 100.0 µM 39% | [13]; at 1.2 µM 3% | [13]; at 3.7 µM 3% | [13]; at 11.0 µM 4% | [13]; at 33.0 µM -24% | [13]; at 100.0 µM 55% | [14]; at 1.2 µM 1% | [14]; at 3.7 µM 1% | [14]; at 11.0 µM 7% | [14]; at 33.0 µM 24% | [14]; at 100.0 µM 63% | [15]; [17] 3% | [15]; [18] 45% | [15]; at 50.0 µM 65% | [16]; at 1.2 µM 5% | [16]; at 3.7 µM 3% | [16]; at 11.0 µM -38% | [16]; at 33.0 µM 28% | [16]; at 100.0 µM 62%
active: [5]; at 50.0 µM 71.8% | [10]; at 50.0 µM 73.7% | [11]; at 50.0 µM 78.6%
